The source of these data is PubChem BioAssay (NCI).

Holding throughout (assay): NCI-60 one-dose screen, 48 h (100 = growth as untreated, 0 = no growth, -100 = all killed)
Settings in all cases: 10 µM unless noted

Assay [1] relates to SR leukemia.
Assay [2] relates to RPMI-8226 leukemia.
For assay [3], the system named is OVCAR-8 ovarian.
Assay [4] has as its system OVCAR-5 ovarian.
Assay [5] has as its system OVCAR-4 ovarian.
Assay [6] deals with SK-OV-3 ovarian.
The subject of assay [7] is IGROV1 ovarian.
The test system of assay [8] is OVCAR-3 ovarian.
The test system of assay [9] is HS 578T breast.
The subject of assay [10] is NCI/ADR-RES ovarian.

Molecules are shown by their SMILES. This is part of a sample that, as a whole, favours compounds with a hit. Of some 83,000 tested, about 20% had one in any assay.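 Values shown are percent growth following 48 h exposure of cells in 96-well plates to a single concentration of compound; below 10 was considered active.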 Unmarked numbers belong to inactive results. The source made the active and inactive calls.

For the molecule `O=C1/C(=C/c2ccc(F)cc2)COc2ccc(O)cc21`, the growth is 1.11% (active) in assay [1]; -19% (active) in [2]; 87.4% in assay [3]; 96.9% in [4]; 93.4% in [5]; 123% in [6]. Also, the growth in assay [7] was 84.9%; in assay [8], 92.4%; in assay [9], 94.1%; in assay [10], 93.2%.
`Cc1ccc(-c2nn(-c3ccccc3)cc2C=C2C(=O)ON=C2C(C)C)cc1`: the growth in assay [1] is -23.5% (active); in [2], -23.1% (active); in assay [3] it was 59.7%; in assay [4] it was 104%; in [5], 85.4%; in assay [6], 110%. For the same molecule, the growth was 54.7% in [7], 87.7% in assay [8], 56.4% in assay [9] and 96.4% in assay [10].
For the molecule `N#Cc1cccc(NC(=O)c2oc3ccccc3c2-c2cnn(-c3ccccc3)c2)c1`, the growth in assay [1] was 3.02% [50 µM] (active); in assay [2] it was -16.2% [50 µM] (active); in [3] it was 76.4% [50 µM]; in assay [4], 83.8% [50 µM]; in assay [5], 89.1% [50 µM]; in assay [6], 78% [50 µM]. Also, the growth in assay [7] was 92.6% [50 µM]; in assay [8], 104% [50 µM]; in [9], 89.3% [50 µM]; in [10], 77.2% [50 µM].
`C=C1CC[C@@H]2[C@](C)(COC(C)=O)[C@H](OC(C)=O)CC[C@@]2(C)[C@@H]1CC(Sc1ccccc1)C1=CCOC1=O` (stereo not given in full): the growth in assay [1] is 2.9% (active); in assay [2], -4.72% (active); in [3], 11.9%; in [4], 39.8%; in assay [5], 100%; in assay [6], 57.7%. Also, the growth in assay [7] is 25.2%; in [8], -84.2% (active); in assay [9], 54.2%; in assay [10], 10.1%.
On to `N#Cc1c(-c2ccccc2)cc(-c2ccccc2)n(CCCCCC(=O)Nc2ccccc2N)c1=O`, for which the growth in assay [1] was 18.5%; in assay [2], -19.2% (active); in assay [3] it was 58.8%; in [4], 66.4%; in assay [5], 65.9%; in [6], 90.4%. For the same molecule, the growth is 45.9% in [7], 59.2% in [8], 76.2% in assay [9] and 49% in assay [10].
With `COc1ccc2c3c([nH]c2c1)C(=O)c1nc(C)ccc1C3=O`, the growth in assay [1] was 37.4%; in assay [2], 45.4%; in assay [3], 48.5%; in assay [4], 85%; in [5], 25.7%; in assay [6], 76.3%. The growth was 28.8% in assay [7], -13.9% (active) in [8], 84.9% in assay [9] and 44.3% in [10].
As to `O=C1NC(=O)c2c1c1c3ccccc3ccc1c1[nH]c3ccc(Br)cc3c21`, the growth is 11.4% in [1]; -19.9% (active) in assay [2]; 14.7% in assay [3]; 29.7% in assay [4]; 10.3% in assay [5]; 31% in assay [6]. In addition, the growth in assay [7] is 14.4%; in assay [8], 8.73% (active); in [9], 78.4%; in [10] it was 3.52% (active).
As for `Cc1nc2c(=O)[nH]c(SCC(=O)Nc3cccc(F)c3)nc2[nH]c1=O`, the growth in [1] is 132%; in [2], 110%; in assay [3] it was 103%; in [4] it was 103%; in assay [5] it was 101%; in [6], 115%. Besides, the growth is 108% in assay [7], 111% in assay [8], 101% in [9] and 107% in assay [10].
For `O=C(/C=C/c1ccccc1)c1cccc(OCCCOc2cccc(C(=O)/C=C/c3ccccc3)c2)c1`, the growth is 5.29% (active) in [1]; -25.7% (active) in assay [2]; 73.8% in assay [3]; 111% in assay [4]; 92.5% in assay [5]; 109% in [6]. In addition, the growth in assay [7] is 85.1%; in [8], 78.8%; in assay [9] it was 113%; in assay [10], 96.4%.
In the case of `C=CCn1c(SCC(=O)Nc2ccc(C(=O)/C=C/c3ccc(Cl)cc3)cc2)nnc1-c1cc(-c2ccc(S(N)(=O)=O)cc2)nc2ccccc12`, the growth in [1] was 79.5%; in assay [2] it was 5.47% (active); in assay [3], 55.5%; in [4], 96.7%; in [5], 90.2%; in [6], 93.7%. Moreover, the growth in [7] was 87.7%; in [8], 82.8%; in assay [9] it was 98.2%; in assay [10] it was 100%.
Turning to `Oc1ccc(CN2CCC(N3CCCCC3)CC2)c2cccnc12`, the growth was 19.7% in assay [1]; 19.4% in assay [2]; 25% in assay [3]; 47.2% in assay [4]; 22.7% in assay [5]; 16% in assay [6]. The growth in [7] is 25.4%; in assay [8], 28.8%; in [9] it was 27.6%; in assay [10], 30.8%.
`CS(=O)(=O)Nc1cc(-c2ccc3ncnc(Nc4c(Cl)ccc5c4OCO5)c3c2)cnc1Cl`: the growth in [1] was -8.28% (active); in assay [2], -19.7% (active); in assay [3], 8.87% (active); in [4], -28.6% (active); in [5], 8.29% (active); in [6] it was -10.2% (active). Further, the growth in assay [7] was -53.5% (active); in assay [8], -64.5% (active); in assay [9] it was -16.2% (active); in assay [10] it was 3.66% (active).
Consider `O=c1oc2c(cnc3ccccc32)cc1-c1ccsc1`, for which the growth in [1] was 95%; in assay [2], 96.6%; in assay [3], 94.6%; in assay [4], 114%; in assay [5] it was 88.4%; in assay [6], 104%. The growth in assay [7] is 103%; in assay [8] it was 108%; in [9] it was 94.9%; in assay [10], 109%.
